Screening results from PubChem.
Only some compounds are listed: those with a hit (about 12% of all), similar ones and a draw of the others.
HP1b chromo inh – HP1-beta chromodomain-methylated histone interaction inhibition; P83916; AlphaScreen HP1-beta / biotin-H3K9me3 peptide binding; Potency, µM (titrated, usually from 114 µM), inactives show at the highest dose activity change, negative = inhibition, hits mostly inhibitors; 0.56% of 390,000 active; AID 540317; note: nearly all actives have a fitted effect of over 70% in size
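AlphaScreen: HP1-beta (50 nM) preformed 30 min with biotin-H3(1-18)K9me3 peptide (50 nM) in PBS pH 7.4, 0.01% Tween-20. Compound added for 30 min at RT, then streptavidin donor/nickel chelate acceptor beads (10 ug/mL) for 30 min.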
Sfp inh – Sfp phosphopantetheinyl transferase inhibition; Q9F4F7; Biochemical Sfp PPTase activity, qHTS; Potency, µM, without a hit: largest response in the series, negative = inhibition, usual class: inhibitors; 3.5% of 310,000 active; AID 1490;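 note: the enzyme is Sfp with the accession as filed and its product quenches rhodamine fluorescence; 0% = enzyme reaction without inhibitor and -100% = no enzyme wells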
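Reaction rates are the 30-min fluorescence difference (ex 525, em 598 nm) in wells containing 15 nM Sfp, 5 uM rhodamine-CoA and 12.5 uM BHQ-2-YbbR at pH 7.6 with 10 mM MgCl2.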
JMJD2A Tudor inh – inhibitors of human JMJD2A Tudor domain; AlphaScreen JMJD2A-Tudor / H3K4me3 peptide binding; Potency, µM (titrated, usually from 114 µM), for inactives: at the highest dose activity change, negative = inhibition, most hits filed as inhibitors; 4.4% of 390,000 active; note: % is set by controls: 0 for no effect and ±100 for the full control effect; nearly all actives have a fitted effect of over 50% in size
G9a block – blocks human histone lysine methyltransferase G9a; G9a H3K9 monomethylation, AlphaScreen, 2 h; 8.8% of 350,000 active; Potency, µM (top dose mostly 102 µM), for inactives: at the highest dose activity, negative = inhibition, usual class: inhibitors; Q96KQ7; note: % is set by controls: 0 for no effect and ±100 for the full control effect; nearly all actives have a fitted effect of over 75% in size
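Chemiluminescent proximity detection of H3K9 monomethylation, read after 10 min bead incubation in the dark. Reaction: 20 nM G9a, 500 nM biotin-H3K9 peptide, 20 uM SAM cofactor, 2 h, room temperature, following 15 min enzyme-compound preincubation.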
BAZ2B block – BAZ2B (human) inhibition. Q9UIF8. AlphaScreen BAZ2B-H3K14Ac peptide displacement. Potency, µM (titrated, usually from 114 µM), without a hit: top-dose activity change, negative = inhibition, usual class: inhibitors. 4.4% of 360,000 active. AID 504333; note: % is set by controls: 0 for no effect and ±100 for the full control effect; nearly all actives have a fitted effect of over 60% in size
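Multi-concentration screen (max 110 uM) measuring displacement of acetylated histone H3 peptide from BAZ2B by AlphaScreen, using 50 nM protein, 50 nM peptide and 10 ug/mL streptavidin donor plus Ni-chelate acceptor beads.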
* marks the source's active call; other numbers are inactive results; ? = inconclusive; nt = not tested or not shown; [ ] = dose if it differs, or a comment. Calls come from the whole dose curve; as a rule, active = well fitted curve in the direction sought with a large enough effect; inconclusive = small, poorly fitted or top-dose-only effect, or another doubt; inactive = no such curve, though single readings can be large; an effect the other way counts as inactive or inconclusive. Potency is the fitted concentration of half-maximal effect.

SMILES | HP1b chromo inh | Sfp inh | JMJD2A Tudor inh | G9a block | BAZ2B block
Oc1ccc(/C=N/N2CCCCC2)cc1O | ? | 50µM* | ? | -10%[2.33 µM] | ?
Cc1ccc(C2C3=C(CC(C)(C)CC3=O)Nc3[nH]c(=S)[nH]c(=O)c32)cc1 (centres undefined) | 29% | 14µM* | 89µM* | ? | ?
Cc1ccc(-c2nc3ncccn3c2Nc2ccc3c(c2)OCCO3)cc1 | ? | -10% | ? | 45µM* | ?
NC(=O)CC[C@@H]1NC(=O)[C@@H]2CCCN2C(=O)c2cc([N+](=O)[O-])cc(I)c2NCCC[C@@H](C(N)=O)NC1=O | 54% | 5% | -18% | 45µM* | -11%
CCN(CC)c1ccc(N=Cc2ccc(N(CC)CC)cc2O)cc1 | ? | ? | 40µM* | ? | 18µM*
Cc1[nH]n(-c2ccccc2)c(=S)c1C=NCCCN=Cc1c(C)[nH]n(-c2ccccc2)c1=S | 14µM* | -96% | 2µM* | 1.8µM* | ?
O=C(CCNC(=O)c1ccc(Br)cc1)Nc1cccc(S(=O)(=O)N2CCCC2)c1 | 2% | nt | -21% | 45µM* | -1%
COc1ccc2c(c1)Cc1sc(NC(=O)c3ccco3)nc1-2 | 16% | -19% | -8% | 56µM* | -44%
C/C(=N/NC(=O)CNC(=O)c1ccccc1F)c1ccc2c(c1)CCCC2 | -7% | 19% | 32µM* | -3% | 0%
Cc1nc2ccc(S(=O)(=O)N(C)CC(=O)NCc3ccc(N(C)C)cc3)cc2s1 | -25% | 14% | ? | 50µM* | ?
CC1Cc2ccccc2N1S(=O)(=O)c1cccc(C(=O)N2CC(=O)Nc3ccccc32)c1 (centres undefined) | 16% | 0% | -27% | 71µM* | -1%
COCCN(C(=S)Nc1ccc(C)c(C)c1)C(C)c1ccco1 (centres undefined) | 36% | 8% | 1% | 6%[59 µM] | -12%
O=C(/C=C\c1ccco1)Nc1cc([N+](=O)[O-])ccc1F | 22% | -6% | -16% | -14%[59 µM] | 6%
CCN(CC)CCNC(=O)c1ccc(NC(=O)c2cc(S(=O)(=O)N3CCCCC3)ccc2C)cc1 | 27% | nt | -11% | ? | 6%
Cn1c(SCc2ccc(Br)cc2)nnc1-c1ccccn1 | 3% | 9% | -5% | ? | 79µM*
COc1ccc(NC(=O)CSc2nnc(-c3ccoc3C)n2CCc2ccccc2)cc1 | -3% | 5% | -27% | 12%[2.33 µM] | ?
NC(=O)/C(=C\c1ccccc1)NC(=O)/C=C/c1ccccc1 | 3% | -3% | -5% | ? | 8%
CC(C1OC(C)(C)C(O)C1O)C1CC[C@@]2(C)C3=CCC4C(C)(C)C(=O)CC[C@]4(C)C3CC[C@@]12C (some centres undefined) | nt | 5% | nt | -31%[2.33 µM] | nt
COc1ccc(-c2csc(Nc3ccc(S(N)(=O)=O)cc3)n2)cc1 | -28% | ? | -19% | -9%[2.33 µM] | 50µM*
COc1ccc(C2=Nn3c(nnc3-c3ccccc3OC)SC2)cc1OC | 10% | 6% | -10% | 24% | -4%
O[C@H](c1cc(C(F)(F)F)nc2c(C(F)(F)F)cccc12)[C@H]1CCCCN1 | nt | -22% | nt | -2%[21.5 µM] | nt
COc1ccc(NC(=O)Nc2c(C)n(C)n(-c3ccccc3)c2=O)cc1OC | 14% | 11% | -8% | 3% | -13%
Cc1cccc(N2C(=O)N(Cc3ccc(C(C)(C)C)cc3)c3ccccc3S2(=O)=O)c1 | 18% | nt | -13% | 12%[59 µM] | -7%
C=CCn1c(SCc2ccccc2)nc(O)cc1=O | 35% | 5% | -2% | 23%[59 µM] | 1%
Cc1cccc(NC(=O)COC(=O)CN2CCCCCC2=O)c1C | 13% | nt | -5% | nt | nt
SMILES | HP1b chromo inh | Sfp inh | JMJD2A Tudor inh | G9a block | BAZ2B block
Cc1cccc(NC(=O)CSc2nnc(-c3ccco3)c(-c3ccco3)n2)c1 | ? | 7.9µM* | 40µM* | 8.9µM* | 50µM*
CC1(C)CC(=O)c2cc(-c3nc(-c4ccc(Cl)cc4)cs3)c(=O)[nH]c2C1 | 29% | nt | 3% | 14µM* | 1%
CC(OC(=O)c1cccc(-n2cnnn2)c1)C(=O)Nc1ccc(N(C)C)cc1 (centres undefined) | 28% | nt | -12% | 7.1µM* | -5%
N#Cc1c(NC(=O)CSc2nc3c(c(C(F)(F)F)n2)CCc2ccccc2-3)sc2c1CCCC2 | -9% | -20% | -14% | 11µM* | 9%
O=C1CC2(CCCC2)CC(=O)N1CCCCNCC1COc2ccccc2O1 (centres undefined) | nt | ? | nt | 37%[59 µM] | nt
CCOC(=O)/C=C/c1ccccc1S(=O)(=O)NC(C)(C)C | 21% | nt | -21% | nt | nt
CCOC(=O)c1ccc(/C=C2/C=C(c3ccccc3)N(c3ccc(Cl)c(C(=O)O)c3)C2=O)cc1 | -21% | ? | ? | 11µM* | 50µM*
